Sampled rows, rich in hits. Any-hit rate of the full collection: about 2.3%.
KKLEB cytotox: CF airway cell cytotoxicity counter-screen; KKLEB CF airway cells viability, ATPlite luminescence, overnight; hits give low values; cells stimulated with P. aeruginosa culture filtrate; AID 602141; activity change (cytotoxicity), % at 5 µM; 360,000 tested, 0.36% active;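 active = corrected activity change at or below -50% at 5 µM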
HIF-2a inh: HIF-2a inhibition; 786-0 RCC cells HIF-2a reporter, luciferase luminescence, overnight; inhibition, % at 18.8 µM; 360,000 tested, 0.72% active; AID 624352;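 active = inhibition of the luminescence signal of 40% or more relative to plate controls, in a single-dose primary screen at 18.75 µM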
LGR2 antag: inhibitors of bursicon-induced Drosophila LGR2 receptor cAMP signaling | HEK293 LGR2, CRE-luciferase, bursicon-stimulated, 4 h | inhibition, % at 9.99 µM | 380,000 tested, 0.35% active | AID 720647;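 active = drop in luminescence signal, shown as inhibition above about 50% in the replicate tests, limit read from the data, passing the limit was not always enough; inconclusive = probably only some replicates passing the limit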;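 note: agonist challenge used bursicon conditioned medium at about half maximal strength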
hiPSC survival: hiPSC single-cell survival enhancement; ATPlite luminescence; 100% = ROCK inhibitor wells, 0% = DMSO; survival enhancement, % at 20 µM; 360,000 tested, 0.044% active; in the data active = survival enhancement above about 18%;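 note: cells exposed to compounds for 16 hours before the ATP read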
TWEAK Fn14 block: blocks TWEAK-Fn14 interaction in a reporter cell assay; TWEAK-stimulated Fn14 reporter cells, luciferase luminescence, 8 h; inhibition, % at 10 µM; 360,000 tested, 2% active; in the data active = inhibition above about 50%
CF NFkB inh: blocks PAF-induced NF-kB reporter in cystic fibrosis cells. AID 588850. 360,000 tested, 0.86% active. KKLEB NF-kB-GFP reporter, GFP fluorescence overnight. inhibition, % at 5 µM;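 active = at least 50% inhibition at 5 µM, scaled per plate between neutral and stimulator controls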;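 note: PAF is a Pseudomonas aeruginosa culture filtrate used as stimulus; plate controls were PAF-stimulated DMSO wells for no effect and unstimulated DMSO wells for full effect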
Starred values were filed as active, the others as inactive; ? = inconclusive; nt = not tested or not shown.

SMILES	KKLEB cytotox	HIF-2a inh	LGR2 antag	hiPSC survival	TWEAK Fn14 block	CF NFkB inh
CCOC(=O)c1c(-c2ccc(C)o2)csc1NC(=O)CSc1nnc(C)s1	-13	0	nt	0	0	5
Cc1ccccc1-c1ccc([C@@H]2[C@H](CO)N3CCCCN(C(=O)CN4CCOCC4)C[C@@H]23)cc1	nt	nt	-1	nt	nt	nt
Nc1cccc2c1C(=O)N(C(=O)c1ccco1)C2=O	3	6	17	0	-13	9
O=C(NC12CCC(O)C(SC1)/C2=N/O)c1ccccc1 (stereo not drawn)	-3	14	nt	1	83*	-10
O=C(CN1C(=O)COc2ccccc21)N(Cc1cccnc1)Cc1cccc(F)c1	2	14	-15	-3	68*	2
N=c1n(Cc2ccc(Cl)cc2)c2ccccc2n1CC(O)COc1ccccc1 (stereo not drawn)	-50	-22	83*	-3	4	34
COc1ccccc1-c1cn(CC[C@H]2CC[C@@H](NC(=O)c3ccccc3F)[C@@H](CO)O2)nn1	nt	nt	-3	nt	nt	nt
O=C1CSC(c2ccccn2)N1c1ccc(Cl)c(Cl)c1 (stereo not drawn)	-8	18	nt	1	107*	3
O=C(CCN1CCOCC1)c1ccc(N2CCCCC2)cc1	-16	-57	-38	-2	55*	20
C[C@H](CO)N1C[C@H](C)[C@H](CN(C)S(=O)(=O)c2cccs2)Oc2ccc(NC(=O)Nc3ccc(C(F)(F)F)cc3)cc2C1=O	nt	nt	1	nt	nt	nt
C/C=C/c1ccc2c(c1)O[C@H](CN(C)C(=O)C1CCC1)[C@@H](C)CN([C@H](C)CO)S2(=O)=O	nt	nt	16	nt	nt	nt
CC(C)N1C(=O)/C(=C\c2nc3ccccc3c(=O)n2-c2ccccc2)c2ccccc21	3	87*	?	0	54*	-32
COc1ccc2oc(=Nc3ccccc3)c(-c3nc4ccccc4[nH]3)cc2c1	-67*	-213	-9	-3	56*	-15
COc1ccc(NC(=O)Nc2ccc3c(c2)[C@H]2C[C@H](CC(=O)N4CCc5ccccc5C4)O[C@@H](CO)[C@H]2O3)cc1	nt	nt	5	nt	nt	nt
CCCCCCCN(c1ccccc1)[C@@H]1C[C@H]2CCCC(=O)N3CC[C@@H](C1)[C@@H]23	-24	-14	52*	3	34	48
COc1ccccc1/C=C/C(=O)c1cc(Br)ccc1OC(=O)c1ccco1	-15	87*	nt	-1	41	11
COc1ccccc1CNC(=O)C[C@H]1C=C[C@H](NC(C)=O)[C@H](CO)O1	nt	nt	30	nt	nt	nt
COc1ccc(/C=N/Nc2ncnc3sc4c(c23)CCCC4)cc1OC	1	-37	14	-2	90*	14
COc1ccccc1NC(=O)N[C@H]1CC[C@@H](CCNS(=O)(=O)c2ccc(F)cc2)O[C@H]1CO	nt	nt	12	nt	nt	nt
Cc1nc(NC(=O)c2ccccc2)sc1-c1csc(Nc2ccc(C(=O)O)cc2)n1	-4	-136	-34	0	40	66*
COCC(=O)N(Cc1ccccc1)c1ccccn1	-2	18	nt	0	-13	7
COCC(=O)Nc1ccc2c(c1)OC[C@H](C)N(C(=O)Cc1ccccn1)C[C@H](C)[C@H](OC)CN(C)C2=O	nt	nt	-6	nt	nt	nt
COc1ccccc1NC(=O)N1CCCCN2[C@@H](CO)[C@H](c3ccc(-c4cccc(F)c4)cc3)[C@@H]2C1	nt	nt	76*	nt	nt	nt
CCN1C(=O)[C@@H]2[C@@H](c3ccc(SC4CCCCC4)cc3)N3CCCC[C@@]3(C(=O)OC)[C@@H]2C1=O	-6	39	nt	-1	61*	18
CC(=O)Nc1ccc(S(=O)(=O)Nc2cccc3cccnc23)cc1	11	23	7	-1	-17	-26
SMILES	KKLEB cytotox	HIF-2a inh	LGR2 antag	hiPSC survival	TWEAK Fn14 block	CF NFkB inh
Cc1ccc(C(=O)/C=C/c2ccc3c(c2)OCO3)o1	4	-64	-56	-4	2	-3
Oc1ccc(C=Nc2cccc3ccccc23)c(O)c1	18	-11	7	-1	53*	3
CC(C)NC(=O)N(C)C[C@H]1Oc2ccc(NS(=O)(=O)c3ccccc3)cc2CC(=O)N([C@H](C)CO)C[C@@H]1C	nt	nt	2	nt	nt	nt
C[C@@H]1CN([C@@H](C)CO)C(=O)c2cc(NC(=O)Nc3ccccc3)ccc2O[C@@H]1CN(C)CC1CC1	nt	nt	-4	nt	nt	nt
CC(C)(C)c1ccc(/C=C2\SC(=O)N(CCNC(=O)c3cccc(S(=O)(=O)N4CCOCC4)c3)C2=O)cc1	-22	9	nt	-4	93*	-3
CCOC(=O)N1CCN(S(=O)(=O)c2ccc(C)cc2)CC1	12	19	-6	0	77*	-6
Cc1ccc(C2=C(O)C(=O)C(c3ccc(C)cc3)=C(O)C2=O)cc1	-8	-4	-3	0	21	56*
Cc1ccc2[nH]nc(C(=O)N3CCCC(C(=O)c4ccc(Cl)cc4)C3)c2c1 (stereo not drawn)	3	5	2	-3	59*	3
N=c1c2c(ncn1Cc1ccco1)Oc1cc(O)ccc1C2c1ccccc1 (stereo not drawn)	2	8	3	0	0	10
COc1ccc(C(=O)CSC(=S)N2CCCCC2)cc1	-24	-218	nt	0	60*	7
Oc1ccc(-c2csc(-c3cccnc3)n2)c(O)c1	-10	-244	?	-2	54*	-18
CC(=O)O[C@]1(C(C)=O)CCC2C3C=C(C)C4=CC(=O)CC[C@]4(C)C3CC[C@@]21C (stereo partly drawn)	5	30	-3	-1	-18	52*
CC(C)CN1CCN(C(=O)COC(=O)c2ccc(S(C)(=O)=O)c([N+](=O)[O-])c2)CC1	-7	94*	23	4	80*	79*
Brc1csc(/C=N/Nc2nc3ccccc3s2)c1	-6	-242	-66	-2	30	-38
C[C@@H]1CCCCO[C@H](CN(C)S(=O)(=O)c2cccs2)[C@@H](C)CN([C@H](C)CO)C(=O)c2cc(NS(=O)(=O)c3cccs3)ccc2O1	nt	nt	-12	nt	nt	nt
CCOCc1nnc(NC(=O)c2cc(OC)c(OC)c(OC)c2)s1	6	1	2	1	11	-21
S=C1Nc2ccccc2CS1	-1	12	-5	-2	12	-15
O=C(NNc1nc2ccccc2s1)Nc1ccc(F)cc1	-5	-193	-82	2	65*	-38
CN1CCN(C(=O)CCCN2C(=O)/C(=C/c3ccccc3)SC2=S)CC1	-6	28	19	0	-13	11
COC(=O)C1=C(C(=O)OC)[C@@H]2N(Cc3ccccc3)c3ccccc3[C@@]23C[C@@H](C(=O)OC)N(C(C)=O)C3=N1	-22	9	24	-2	17	19
COCCNC(=O)C[C@@H]1C[C@@H]2c3cc(NS(C)(=O)=O)ccc3O[C@@H]2[C@@H](CO)O1	nt	nt	18	nt	nt	nt
C[C@H]1CN([C@@H](C)CO)S(=O)(=O)c2ccc(C3=CCCCC3)cc2O[C@H]1CN(C)C	nt	nt	2	nt	nt	nt

From PubChem BioAssay
